# Out of some 370,000 compounds screened, about 2,600 (0.7%) were called active.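 How the source made its calls: active means inhibition above a cutoff: mean of compounds within the control limits plus 3 SD of those (cut at about 17% in these data); inactive means the rest.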 Shown is part of a subset that was picked to be rich in actives.
# Target: Sialate O-acetylesterase (Homo sapiens) (UniProt Q9HAT2)
# Experiment: human SIAE inhibitors, primary screen, biochemical, fluorescence polarization, FP-Rh probe, 1536-well HTS (AID 1053197);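 further: 0% = plate median of compound wells and 100% = probe without SIAE protein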
# Conditions: SIAE FP-Rh probe binding, at 9.66 µM, hits give high values
# Sialate O-acetylesterase (Homo sapiens), sequence (Q9HAT2 whole entry, looked up): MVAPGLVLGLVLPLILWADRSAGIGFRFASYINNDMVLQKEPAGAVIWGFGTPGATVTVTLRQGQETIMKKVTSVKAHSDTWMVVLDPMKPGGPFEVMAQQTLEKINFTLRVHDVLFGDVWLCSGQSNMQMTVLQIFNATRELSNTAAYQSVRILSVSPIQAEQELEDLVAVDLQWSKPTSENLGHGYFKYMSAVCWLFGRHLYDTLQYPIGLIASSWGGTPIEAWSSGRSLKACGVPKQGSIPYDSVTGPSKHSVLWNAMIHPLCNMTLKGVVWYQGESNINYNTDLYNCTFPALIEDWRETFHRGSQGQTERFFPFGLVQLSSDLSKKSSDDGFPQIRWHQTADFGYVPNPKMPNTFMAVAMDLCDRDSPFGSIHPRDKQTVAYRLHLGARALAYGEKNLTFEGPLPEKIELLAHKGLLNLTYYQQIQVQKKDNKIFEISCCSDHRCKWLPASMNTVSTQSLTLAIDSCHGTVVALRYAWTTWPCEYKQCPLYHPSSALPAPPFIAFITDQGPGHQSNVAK
row,Compound,inhibition
1,CN1c2ccc(C=O)c3c(C=O)ccc(c23)N(C)C1(C)C,21.9% (active)
2,CC(C)(C)c1ccc(C(=O)Nc2cc(Cl)c(Br)cc2C(=O)O)cc1,-77.3% (inactive)
3,Cn1cccc1/C=N/NC(=O)CNc1cccc2ccccc12,18.6% (active)
4,CCc1ccc(/C=N/NC(=O)c2nnn(-c3nonc3N)c2CN2CCc3ccccc32)cc1,-0.3% (inactive)
5,Cc1nc(NC(=O)C(C)(C)C)sc1[N+](=O)[O-],-3.66% (inactive)
6,COc1cc(/C=C/C(=O)OCC(=O)NCCCc2ccccc2)ccc1O,9.1% (inactive)
7,CC(NCc1ccco1)C(=O)N1CCCCC1 (stereo unspecified),5.06% (inactive)
8,COC(=O)C1CN(CCc2ccccc2)CCS(=O)(=O)N1Cc1ccc(F)cc1 (stereo unspecified),4.17% (inactive)
9,CCOC(=O)c1ccc(NNC(C)=O)c([N+](=O)[O-])c1,3.08% (inactive)
10,O=C(Cn1cncn1)N/N=C/c1c2ccccc2cc2ccccc12,-1.87% (inactive)
11,O=C(OC12CCCN(C1)/C(=C/c1ccccc1)C2)c1ccco1 (stereo unspecified),0.28% (inactive)
12,Cc1c(NS(=O)(=O)c2cccc(C(=O)Nc3ccc(SC(F)F)cc3)c2)c(=O)n(-c2ccccc2)n1C,-14% (inactive)
13,CC(C)CCNC(=O)C1CCCN(S(=O)(=O)c2ccc(F)cc2)C1 (stereo unspecified),23.3% (active)
14,CCC(=O)c1c(CC)c2n3c1=CC[C@H]3CC(Br)C=2 (stereo partly specified),-1.56% (inactive)
15,O=S1(=O)c2ccc(Br)cc2OC[C@H](Cc2ccccc2)N1Cc1cn(Cc2ccccc2)nn1,3.61% (inactive)
16,CCOC(=O)c1c(C)nn(-c2ncccc2NC(=O)CCC(=O)O)c1C,19.8% (active)
17,Cc1cccc(NC(=O)C[C@H]2CC[C@H]3[C@@H](COc4ccc(NC(=O)Nc5ccccc5)cc4C(=O)N3C)O2)c1,-1.56% (inactive)
18,COC(=O)C(C)Sc1ccc2nnc(-c3cccc(F)c3)n2n1 (stereo unspecified),24.6% (active)
19,CCC(NC(=O)C1C2C=CC3(CN(Cc4ccccc4)C(=O)C13)O2)c1ccccc1 (stereo unspecified),0.07% (inactive)
20,COc1ccc(N)c(C)c1,15.1% (inactive)
21,CCOc1ccc(/C=N/OCC(=O)NCc2cccs2)cc1,-7.11% (inactive)
22,COc1ccccc1-n1c(SCC(=O)O)nc2sc3c(c2c1=O)CCC3,-0.36% (inactive)

row,Compound,inhibition
1,CCCCCN1CCCCC(NC(=O)C(C)CCC)C1=O (stereo unspecified),-1.97% (inactive)
2,Cc1ccccc1CN1CCCCC(NC(=O)Nc2ccccc2F)C1=O (stereo unspecified),1.41% (inactive)
3,COC(=O)/C(=C1\Oc2ccc(C(C)(C)C)cc2S1)C(F)(F)F,0.75% (inactive)
4,Cc1ccc(-n2c(SCC(=O)Nc3ccc(S(=O)(=O)Nc4nccs4)cc3)nnc2-c2ccncc2)cc1,-12.6% (inactive)
5,O=S1(=O)c2ccc(Br)cc2OC[C@@H](Cc2ccccc2)N1Cc1cn(Cc2ccco2)nn1,-0.13% (inactive)
6,Cc1ccnc(NS(=O)(=O)c2ccc(NC(=O)c3oc4ccccc4c3C)cc2)n1,-5.42% (inactive)
7,O=C(CSc1nc2ccccc2s1)NN=Cc1ccc(O)cc1O,7.21% (inactive)
8,COc1ccc(CN(CCN2CCOCC2)C(=O)c2ccc(C)cc2)cc1OC,-2.14% (inactive)
9,N#Cc1ccccc1OC[C@@H](O)CN1CCC(C(O)(c2ccccc2)c2ccccc2)CC1,3.53% (inactive)
10,O=C(OCc1nc2ccccc2[nH]1)C1CCCCC1,0.98% (inactive)
11,Nn1c(SCC(=O)N2c3ccccc3Sc3ccccc32)nnc1-c1n[nH]c2c1CCC2,-8.15% (inactive)
12,CC(=O)CSc1nnc(CSc2ncccn2)n1C1CCCCC1,23.7% (active)
13,CCOC(=O)[C@@]12CN(C(=O)OC(C)(C)C)CC=C1N(Cc1ccc(OC)cc1)C(=O)[C@H]2CC(=O)NCc1ccc(OC)c(OC)c1,4.2% (inactive)
14,O=C(CCCCCN1C(=O)C2C3C=CC(C3)C2C1=O)Nc1ccccc1 (stereo unspecified),0.48% (inactive)
15,Cc1ccc(S(=O)(=O)N2CCOCC2)cc1C(=O)Nc1ccccc1N1CCCC1,12.1% (inactive)
16,C[C@@H]1O[C@@H](OC[C@H]2O[C@@H](Oc3c(-c4ccc(O)cc4)oc4cc(O)cc(O)c4c3=O)[C@H](O)[C@@H](O)[C@@H]2O)[C@H](O)[C@H](O)[C@H]1O,19.5% (active)
17,O=[N+]([O-])c1cc([N+](=O)[O-])c2cccnc2c1O,0.23% (inactive)
18,CCOc1ccc(Oc2c(Cl)cnn(-c3ccc(C)cc3)c2=O)cc1,-1.82% (inactive)
19,COc1ccc(-n2c(SCC(=O)Nc3ccc(C)c(Cl)c3)nc3ccccc3c2=O)cc1,-5.2% (inactive)
20,NCCCNC(=S)NCCCN(Cc1ccc(Cl)cc1)c1ccc(Br)cn1,-4.09% (inactive)
21,O=C(O)c1ccccc1N=N/C(=N/Nc1cc(S(=O)(=O)O)ccc1O)c1ccccc1,28.9% (active)
22,COc1ccc(C2Nc3ccccc3C(=O)N2Cc2cccs2)cc1COc1c(C)cccc1C (stereo unspecified),-4.49% (inactive)

row,Compound,inhibition
1,COc1ccc(N2CCN(CCNS(=O)(=O)c3ccc([N+](=O)[O-])cc3)CC2)cc1,1.89% (inactive)
2,CC(C)(C)OC(=O)NCc1cc(F)ccc1/C=C/S(=O)(=O)NCCc1ccccc1,-1.86% (inactive)
3,O=[N+]([O-])c1ccccc1NCc1ccc(Cl)cc1,0.44% (inactive)
4,O=C(CN1CCCc2ccccc21)NCc1ccc(F)cc1,7.37% (inactive)
5,O=C(Nc1nc2ccc(Cl)cc2s1)c1cc(-c2ccc(Cl)cc2)nc2ccccc12,-3.74% (inactive)
6,O=C(NCc1cccnc1)c1ccc2nc([C@@H]3O[C@H](CO)[C@H](O)[C@H](O)[C@H]3O)[nH]c2c1,-0.84% (inactive)
7,Cc1nc(-c2ccc(F)cc2)c(CC(=O)N(C)CC(=O)Nc2c(C)cccc2C)s1,-6.4% (inactive)
8,O=C(CSc1nc2sc3c(c2c(=O)n1-c1ccccc1)CCCC3)NN=Cc1ccc(OCc2ccccc2)cc1,8.02% (inactive)
9,CN(C(=O)COc1nnc(-c2cccs2)c(-c2cccs2)n1)c1ccccc1,-4.55% (inactive)
10,CNC(=S)NNC(=O)c1ccc(N(C)C)cc1,10.3% (inactive)
11,C=C1C(C(C)C)N(C)C2=NC(c3ccccc3)CC(=O)N12 (stereo unspecified),6.93% (inactive)
12,Cc1cc(C)nc(NC(=S)N2CCN(c3ccc(C(F)(F)F)cn3)CC2)c1,-2.17% (inactive)
13,CN(C)S(=O)(=O)c1ccc(NC(=O)COC(=O)c2n[nH]c3ccccc23)cc1,-22.8% (inactive)
14,CCCC1CCC2(CCCN2CCOC(=O)NCc2ccccc2)CC1 (stereo unspecified),-1.37% (inactive)
15,Cc1ccc(Nc2nc(-c3ccc(O)cc3O)cs2)nc1,20.7% (active)
16,CC1CCCCC1NC(=O)/C(C#N)=C/C=C/c1ccccc1[N+](=O)[O-] (stereo unspecified),17.2% (active)
17,O=C(N1CCOCC1)N1CC[C@H]2[C@H](CCCN2Cc2ccc(F)cc2)C1,0.67% (inactive)
18,CN(C)c1ccc(NC(=O)NC2CCCCN(Cc3ccc(Cl)cc3)C2=O)cc1 (stereo unspecified),11.1% (inactive)
19,O=C(c1cccc(C(F)(F)F)c1)N1CC[C@H]2[C@H](CCCN2Cc2cc(F)cc(F)c2)C1,1.24% (inactive)
20,CCC(CO)Nc1cccc2c1S(=O)(=O)N(Cc1cn(Cc3ccccc3C(F)(F)F)nn1)Cc1ccccc1O2 (stereo unspecified),7.92% (inactive)
21,CN(C)Cc1cn(-c2ccc(-c3noc4c3C(=O)N(CC(=O)N3CCOCC3)CC4)cc2)nn1,-2.28% (inactive)
22,Cc1cccc(C)c1NC(=O)COC(=O)c1c(C)nn(-c2ccccc2)c1C,2.02% (inactive)

row,Compound,inhibition
1,CSc1ccc(Oc2cccc3c2S(=O)(=O)N([C@H](C)c2ccccc2)C[C@@H](COCc2ccccc2)O3)cc1C,-4.88% (inactive)
2,CCCC[C@H](C(=O)N(CC)c1ccccc1)[C@@H](O)c1ccc2ccccc2c1,-0.99% (inactive)
3,COC(=O)c1ccccc1SC1CC(=O)N(c2cccc(C)c2)C1=O (stereo unspecified),-0.8% (inactive)
4,Cc1cc2ccccn2c1C(=O)c1cccc(S(=O)(=O)N2CCOCC2)c1,-6.52% (inactive)
5,COc1ccc(/C=N/NC(=O)c2ccncc2)cc1CN1CCCc2ccccc21,18.8% (active)
6,CCCCC(=O)NC(c1ccc(OC)c(OC)c1)c1ccc2cccnc2c1O (stereo unspecified),15.1% (inactive)
7,CCN(/N=C/c1ccc(N(C)C)cc1)c1nc2ccccc2[nH]1,4.94% (inactive)
8,COc1ccc(-c2csc(Nc3ccc(O)cc3)n2)cc1,26.2% (active)
9,NS(=O)(=O)c1ccc(NC(=O)COC(=O)c2c3c(nc4ccccc24)/C(=C\c2ccc4c(c2)OCO4)CCC3)cc1,43.9% (active)
10,COCCN(C(=O)c1ccco1)c1nnc(-c2ccc(OC)cc2)s1,-0.46% (inactive)
11,CCOC(=O)c1cccc(NC(=O)CN(C)S(=O)(=O)c2ccc(-c3cocn3)s2)c1,2.17% (inactive)
12,CC1(C)CC(=O)C(N=Nc2ccc(S(=O)(=O)N3CCCCCC3)cc2)=C(O)C1,-6.58% (inactive)
13,Cc1ccc(NC(=S)NCCN2CCOCC2)cc1,57.3% (active)
14,Cc1nc2ccc(C(=O)N3CCSCC3)cc2s1,80.7% (active)
15,O=C(CCn1nnc2ccccc2c1=O)N[C@@H](Cc1c[nH]c2ccccc12)C(=O)O,2.35% (inactive)
16,CCCCC(=O)N[C@@H]1CC[C@@]23CCCN2C(=O)CCC[C@H]3[C@H]1C,-5.34% (inactive)
17,C[C@H]1CCC/C=C/C(=O)c2c(O)cc(O)cc2CC(=O)O1,5.43% (inactive)
18,Cc1cccc(N2C(=O)SC(SC(=Nc3ccccc3)Nc3ccccc3)C2=O)c1 (stereo unspecified),18.1% (active)
19,CCOc1ccc(-c2nnc3ccc(SC)nn23)cc1,-1.24% (inactive)
20,C[C@H](C(=O)N(C)c1ccccc1)[C@@H](O)c1ccc(Cl)cc1,-3.9% (inactive)
